Inhibition data for 14 compounds are collected here from ChEMBL document CHEMBL3433997, “St. Jude Leishmania screening dataset” (2016).

Molecules are shown by their SMILES.

Chain of Solute carrier family 2, facilitated glucose transporter member 1 (Homo sapiens) (P11166 whole entry): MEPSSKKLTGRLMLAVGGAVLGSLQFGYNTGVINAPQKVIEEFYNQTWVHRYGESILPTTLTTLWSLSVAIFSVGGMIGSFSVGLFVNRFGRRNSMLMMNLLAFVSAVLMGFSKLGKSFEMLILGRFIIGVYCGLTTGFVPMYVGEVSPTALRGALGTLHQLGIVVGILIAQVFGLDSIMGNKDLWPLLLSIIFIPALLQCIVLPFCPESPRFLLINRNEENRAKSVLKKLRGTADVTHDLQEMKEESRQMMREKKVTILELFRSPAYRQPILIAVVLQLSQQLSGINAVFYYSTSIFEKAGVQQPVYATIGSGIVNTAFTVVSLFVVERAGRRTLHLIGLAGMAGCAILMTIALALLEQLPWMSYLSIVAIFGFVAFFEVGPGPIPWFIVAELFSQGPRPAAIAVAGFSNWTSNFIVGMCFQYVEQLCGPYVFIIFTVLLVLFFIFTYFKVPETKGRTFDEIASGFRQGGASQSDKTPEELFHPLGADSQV

The experiment addresses Solute carrier family 2, facilitated glucose transporter member 1 (Homo sapiens) (UniProt P11166). The experiment can be described thus: ST_JUDE_LEISH: Cytotoxicity at 2uM final concentration against transgenic Leishmania Mexicana promastigotes LmGLUT1 that are glucose transport deficient and complemented with the human glucose transporter GLUT1. Activity is measured by DNA content using SYBR green in vitro. The format is functional.
One may read the inhibition as the relative decrease from the control value, in per cent. Turning to `O=C(c1cc(-c2ccccc2)n[nH]1)N1CCN(S(=O)(=O)c2ccc(Cl)s2)CC1`, the inhibition is 4.06%.

With `Nc1ncc(-c2ccc3nccc(-c4ccncc4)c3c2)cc1S(=O)(=O)N1CCCCC1`, the inhibition came to 12.9%.

Consider `Cc1cc(F)ccc1Nc1nc(N(C)c2ccccc2)c2cccc(O)c2n1`, for which the inhibition was determined as 12.3%.

`Cc1[nH]c(C)c(-c2ccc(OCc3cccc(C(F)(F)F)c3)nc2)c(=O)c1Br`: the inhibition was determined as 44.5%.

For `CC(C)Nc1nc(NCCc2c[nH]cn2)nc(NCc2cccc3ccccc23)n1`, the inhibition was -1.11%.

Take `COc1cc2nc(NCC3CCN(C(=O)c4ccc(-c5ccc(C(=O)N(C)C)cc5C)cc4)CC3)nc(N)c2cc1OC`: the inhibition worked out at 10.9%.

For the compound `CC(=O)N(C)C1CCN(Cc2ccc(-c3ccc(-c4nc5cc(F)ccc5[nH]4)s3)cc2)C1` (centres undefined), the inhibition turned out to be 8.07%.

Take `O=C(Nc1ccc(N2CCNCC2)cc1)c1ccn2ncc(-c3cccc(Cl)c3)c2n1`: the inhibition turned out to be 84.8%.

With `CN(C)CCCn1cncc1-c1ccc2ncnc(Nc3ccc4c(cnn4Cc4ccccc4)c3)c2c1`, the inhibition is 1.25%.

Turning to `O=C1COC2(CN1C1CCN(Cc3ccc(O)c(Cl)c3)C1)c1ccccc1-c1ccccc12` (centres undefined), the inhibition turned out to be 9.11%.

In the case of `COC(=O)c1ccc(CC(C)NCC(O)c2ccc(C(O)CNC(C)Cc3ccc(C(=O)OC)cc3)cc2)cc1` (centres undefined), the inhibition was -0.44%.

Regarding `N=C(NC1CC1)c1ccc2[nH]c(CCCCCc3nc4cc(C(=N)NC5CC5)ccc4[nH]3)nc2c1`, the inhibition was -1.14%.

For the compound `COc1ccc(CNC(=O)c2cnc3c(O)cccc3c2Nc2cccc(NC(=O)c3ccc(Cl)c([N+](=O)[O-])c3)c2)cc1`, the inhibition turned out to be 0.79%.

Turning to `O=C(NCc1ccccn1)C(c1cc2ccccc2o1)N1CCN(C(c2ccccc2)c2ccccc2)CC1` (centres undefined), the inhibition came out at 0.6%.
